Whole data set: some 8,300 sequences, median “log2 fold change of degron read counts, EGFP-low vs EGFP+ sorted cells (limma voom), compound-induced degradation” near -1.1, cut for the highest 2% near 3.2. The sample as a whole holds a higher share of the highest values than the screen did.

This test concerns the target T1, CRBN, Q96SW2.
T1 chain: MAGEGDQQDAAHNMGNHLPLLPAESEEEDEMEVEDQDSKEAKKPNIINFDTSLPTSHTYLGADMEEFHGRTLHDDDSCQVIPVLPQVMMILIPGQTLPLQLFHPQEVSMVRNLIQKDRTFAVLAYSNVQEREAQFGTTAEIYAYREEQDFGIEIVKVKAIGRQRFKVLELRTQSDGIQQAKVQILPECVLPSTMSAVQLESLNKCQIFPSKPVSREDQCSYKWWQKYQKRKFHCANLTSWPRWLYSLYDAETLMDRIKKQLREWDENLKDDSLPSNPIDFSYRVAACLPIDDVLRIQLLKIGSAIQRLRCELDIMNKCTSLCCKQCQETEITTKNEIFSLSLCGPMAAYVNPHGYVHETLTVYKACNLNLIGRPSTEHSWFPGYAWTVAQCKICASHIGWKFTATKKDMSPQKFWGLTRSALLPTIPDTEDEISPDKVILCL
Briefly: log2 fold change of degron read counts, EGFP-low vs EGFP+ sorted cells (limma voom), compound-induced degradation; higher = more compound-induced degradation of the degron-EGFP fusion; degrons are variants of IKZF1/3 zinc finger 2; compound dose not given here. The note with it: Jurkat, 18 h.

Setting [1] is: compound: compound 19 (5-tert-butyl-thalidomide).
Where [2] appears, read: compound: compound 22 (5-morpholino-thalidomide).
Where [3] appears, read: compound: compound 33 (diphenyl IMiD analogue).
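Note: pooled lentiviral library of zinc finger degron-EGFP fusions in mCherry-positive Jurkat cells, FACS-sorted after compound exposure, with degron abundance counted by next-generation sequencing.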

B1: 46F_47Y_49E_50V_52G_53A_54L_55F_67L_, Q9UKT9 (peptide)
chain: FYCEVCGALFTQKGNLLRHIKL
For B1, the “log2 fold change of degron read counts” value runs as follows: under setting [1], 3.18; under setting [2], 3.03; under setting [3], 2.24; (compound: thalidomide) 0.431.

B2: 46F_47D_49E_50V_52G_53A_54R_55F_67L_, Q9UKT9 (peptide)
chain: FDCEVCGARFTQKGNLLRHIKL
As to B2, the “log2 fold change of degron read counts” value under setting [1] was found to be 3.09, the “log2 fold change of degron read counts” value under setting [2] amounted to 1.52, the “log2 fold change of degron read counts” value under setting [3] was determined as 0.571 and the “log2 fold change of degron read counts” value (compound: thalidomide) was found to be 2.08.

B3: 46F_47Y_49E_50V_52G_53A_54R_55F_67L_, Q9UKT9 (peptide)
chain: FYCEVCGARFTQKGNLLRHIKL
In the case of B3, the “log2 fold change of degron read counts” value under setting [1] stood at 3.84, the “log2 fold change of degron read counts” value under setting [2] was determined as 3.8, the “log2 fold change of degron read counts” value under setting [3] came out at 2.26 and the “log2 fold change of degron read counts” value (compound: thalidomide) is 1.95.

B4: 46F_47L_49E_50V_52G_53A_54E_55F_67L_, Q9UKT9 (peptide)
chain: FLCEVCGAEFTQKGNLLRHIKL
For the sequence B4, the “log2 fold change of degron read counts” value under setting [1] is 0.493, the “log2 fold change of degron read counts” value under setting [2] was -1.2, the “log2 fold change of degron read counts” value under setting [3] was 0.235 and the “log2 fold change of degron read counts” value (compound: thalidomide) is 1.01.

B5: 46F_47Y_49P_50I_52G_53R_54S_55F_67L_, Q9UKT9 (peptide)
chain: FYCPICGRSFTQKGNLLRHIKL
Regarding B5, the “log2 fold change of degron read counts” value runs as follows: under setting [1], -1.81; under setting [2], -2.36; under setting [3], -1.67; (compound: thalidomide) -2.4.

B6: 46F_47H_49N_50Q_52G_53H_54Y_55F_67L_, Q9UKT9 (peptide)
chain: FHCNQCGHYFTQKGNLLRHIKL
In the case of B6, the “log2 fold change of degron read counts” value is -2.17 under setting [1], -2.71 under setting [2], -2.16 under setting [3] and -1.62 (compound: thalidomide).

B7: 46F_47Y_49P_50I_52G_53R_54M_55F_67L_, Q9UKT9 (peptide)
chain: FYCPICGRMFTQKGNLLRHIKL
For B7, the “log2 fold change of degron read counts” value by setting is: under setting [1], -0.787; under setting [2], -1.23; under setting [3], -0.675; (compound: thalidomide) -1.57.

B8: 46F_47N_49E_50V_52G_53A_54R_55F_67L_, Q9UKT9 (peptide)
chain: FNCEVCGARFTQKGNLLRHIKL
In the case of B8, the “log2 fold change of degron read counts” value by setting is: under setting [1], 2.12; under setting [2], 0.955; under setting [3], -0.805; (compound: thalidomide) 0.249.

B9: 46F_47K_49E_50V_52G_53A_54R_55F_67L_, Q9UKT9 (peptide)
chain: FKCEVCGARFTQKGNLLRHIKL
With B9, the “log2 fold change of degron read counts” value was -1.76 under setting [1], -3.02 under setting [2], -3.44 under setting [3] and -1.87 (compound: thalidomide).

B10: 46F_47A_49E_50V_52G_53A_54L_55F_67L_, Q9UKT9 (peptide)
chain: FACEVCGALFTQKGNLLRHIKL
For the sequence B10, the “log2 fold change of degron read counts” value runs as follows: under setting [1], 1.98; under setting [2], -0.613; under setting [3], -0.457; (compound: thalidomide) -1.05.

B11: 46F_47G_49E_50V_52G_53A_54L_55F_67L_, Q9UKT9 (peptide)
chain: FGCEVCGALFTQKGNLLRHIKL
As to B11, the “log2 fold change of degron read counts” value was 2.18 under setting [1], 0.893 under setting [2], 1.4 under setting [3] and -0.493 (compound: thalidomide).

B12: 46F_47A_49E_50V_52G_53A_54R_55F_67L_, Q9UKT9 (peptide)
chain: FACEVCGARFTQKGNLLRHIKL
Take B12: the “log2 fold change of degron read counts” value by setting is: under setting [1], 3.91; under setting [2], 3.03; under setting [3], -0.415; (compound: thalidomide) 1.17.

B13: 46F_47M_49E_50V_52G_53A_54R_55F_67L_, Q9UKT9 (peptide)
chain: FMCEVCGARFTQKGNLLRHIKL
In the case of B13, the “log2 fold change of degron read counts” value reads like this: under setting [1], 0.167; under setting [2], -0.178; under setting [3], 1.48; (compound: thalidomide) 1.48.

B14: 46F_47L_49E_50V_52G_53A_54R_55F_67L_, Q9UKT9 (peptide)
chain: FLCEVCGARFTQKGNLLRHIKL
Consider B14, for which the “log2 fold change of degron read counts” value under setting [1] was -0.109, the “log2 fold change of degron read counts” value under setting [2] was -1.35, the “log2 fold change of degron read counts” value under setting [3] is -0.123 and the “log2 fold change of degron read counts” value (compound: thalidomide) worked out at 2.09.

B15: 46F_47G_49E_50V_52G_53A_54R_55F_67L_, Q9UKT9 (peptide)
chain: FGCEVCGARFTQKGNLLRHIKL
Turning to B15, the “log2 fold change of degron read counts” value by setting is: under setting [1], 3.86; under setting [2], 2.74; under setting [3], -0.6; (compound: thalidomide) 1.27.

B16: 46F_47A_49E_50V_52G_53A_54D_55F_67L_, Q9UKT9 (peptide)
chain: FACEVCGADFTQKGNLLRHIKL
With B16, the “log2 fold change of degron read counts” value was 1.11 under setting [1], -1.42 under setting [2], -1.53 under setting [3] and -1.97 (compound: thalidomide).

B17: 46F_47G_49E_50V_52G_53A_54D_55F_67L_, Q9UKT9 (peptide)
chain: FGCEVCGADFTQKGNLLRHIKL
Regarding B17, the “log2 fold change of degron read counts” value was -1.71 under setting [1], -2.17 under setting [2], -0.906 under setting [3] and -1.3 (compound: thalidomide).

B18: 46F_47Q_49E_50V_52G_53A_54R_55F_67L_, Q9UKT9 (peptide)
chain: FQCEVCGARFTQKGNLLRHIKL
Regarding B18, the “log2 fold change of degron read counts” value runs as follows: under setting [1], -0.109; under setting [2], 1.95; under setting [3], 1.42; (compound: thalidomide) 3.71.

B19: 46F_47V_49E_50V_52G_53A_54R_55F_67L_, Q9UKT9 (peptide)
chain: FVCEVCGARFTQKGNLLRHIKL
Take B19: the “log2 fold change of degron read counts” value is 1.35 under setting [1], 2.78 under setting [2], 0.984 under setting [3] and 3.25 (compound: thalidomide).

The values above are taken from the supplement of paper PMC12645437, “Orthogonal IMiD-Degron Pairs Induce Selective Protein Degradation in Cells” (ACS Chemical Biology, 2025).
